The source of these data is PubChem BioAssay.

Test [1] has as its target Albumin (Bos taurus) (UniProt P02769). Description: bovine serum albumin binders on microarray, profiling panel, artefact control for SMM control protein annotation, biochemical, small-molecule microarray, Alexa647 label, 635/667 nm fluorescence (AID 1118).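 Further: score merges 667 nm emission intensity and signal-to-noise per printed compound spot.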 The conditions noted are these: BSA-A647 binding, fluorescence 635 nm, higher = more signal.
The nature of test [2]: small-molecule microarray binders of probe aXIP, primary screen, biochemical, NeuroSMM set, 635/667 nm fluorescence (AID 1119).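 Further: probe is the protein aXip251-270 applied at 1 µg/mL to compound-printed slides; binding of probe to printed compounds measured as 667 nm fluorescence plus signal to noise.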 The conditions noted are these: higher = more signal, called active from +8 up or from −8 down.
A short description of test [3]: small-molecule binders of probe aNOTCH3, primary screen, biochemical, small-molecule microarray, 635/667 nm fluorescence (AID 1120).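 Further: probe is a biotin-tagged antibody raised against NOTCH3 rather than NOTCH3 protein; score merges spot fluorescence near 667 nm with spot signal to noise.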 The conditions noted are these: higher = more signal.
Test [4] in a line: small-molecule binders of probe aNOTCH2, primary screen, biochemical, small-molecule microarray, 635/667 nm fluorescence (AID 1121).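 Further: score merges feature fluorescence read at 667 nm with its signal to noise.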 The following applies: higher = more signal.
For test [5], the target named is Carbonic anhydrase 2 (Homo sapiens) (UniProt P00918). The test is described as follows: CAII small-molecule binders, profiling panel, biochemical, small-molecule microarray, Alexa647-labelled CAII (AID 1122). The following applies: CAII-A647 binding fluorescence, higher = more signal.
Test [6] is described as follows: COS7 lysate on small-molecule microarray, probe aHis, 635 nm (AID 1123).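 Further: z-score combines 667nm fluorescence intensity with signal-to-noise per printed compound spot.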 The conditions noted are these: COS7 cell lysate, fluorescence, higher = more signal.
Test [7] is described as follows: compound binding in COS7 lysate, probe aLAP1, primary screen, cell lysate, small-molecule microarray (AID 1124).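 Further: lysate comes from COS7 cells expressing LAP1 and is applied at 0.3 µg/mL; score merges spot fluorescence near 667 nm with signal-to-noise over triplicate slides.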 The following applies: probe aLAP1, fluorescence, higher = more signal.
The subject of test [8] is Sam68 (KHDRBS1). The test is described as follows: Sam68 small-molecule binders, primary screen, biochemical, small-molecule microarray, 635 nm fluorescence (AID 1125).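 Further: score merges 667 nm channel intensity with signal to noise over triplicate slides.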 The following applies: small-molecule microarray binding, higher = more signal.
For test [9], the system named is Chordin-like protein 2 (CHRDL2). Description: CHRDL2 small-molecule binders, primary screen, biochemical, small-molecule microarray, 635 nm fluorescence (AID 1126).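 Further: printed compound slides probed with Chrdl2 protein at 4 µg/mL for 1 h at 4 C; score merges 667 nm emission intensity with signal to noise over three replicate slides.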 The conditions noted are these: small-molecule microarray binding, fluorescence 635 nm; higher = more signal.
Test [10] deals with Concanavalin-A (Canavalia ensiformis) (UniProt P02866). The test is described as follows: ConA small-molecule binders, primary screen, artefact control for SMM control protein annotation, biochemical, small-molecule microarray, Alexa647 label, 635 nm (AID 1127).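 Further: z combines 667 nm emission intensity with signal-to-noise across three replicate slides.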 The following applies: ConA-A647 binding fluorescence, higher = more signal.
Concanavalin-A (Canavalia ensiformis), sequence (P02866 whole entry, looked up): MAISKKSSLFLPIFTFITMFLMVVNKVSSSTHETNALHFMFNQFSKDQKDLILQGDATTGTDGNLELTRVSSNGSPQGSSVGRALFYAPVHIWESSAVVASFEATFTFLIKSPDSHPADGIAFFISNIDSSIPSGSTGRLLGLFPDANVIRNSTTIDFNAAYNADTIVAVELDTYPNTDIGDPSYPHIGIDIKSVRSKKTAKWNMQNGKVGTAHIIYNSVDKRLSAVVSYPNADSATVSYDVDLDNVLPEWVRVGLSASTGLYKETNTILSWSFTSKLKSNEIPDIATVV
Test [11] in a line: anti-His antibody binders, primary screen, artefact control for SMM control protein annotation, biochemical, small-molecule microarray, 635 nm fluorescence (AID 1128).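 Further: score merges feature fluorescence with signal-to-noise for each printed compound spot.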 The following applies: anti-His Alexa647 antibody binding, higher = more signal.
Test [12] deals with Human papillomavirus type 1a E7 protein (residues 1-88). Description: HPV1a E7 small-molecule binders, primary screen, biochemical, small-molecule microarray, residues 1-88, 635 nm (AID 1129). The following applies: small-molecule microarray binding, fluorescence 635 nm; higher = more signal.
In test [13] the target is Focal adhesion kinase 1 (Homo sapiens) (UniProt Q05397). The test is described as follows: small-molecule microarray binders of FAK, primary screen, biochemical, 635/667 nm fluorescence, BSA, DTT (AID 1130).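 Further: composite of spot emission at 667 nm and signal to noise over triplicate slides.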 The following applies: PTK2 binding, 635 nm fluorescence, higher = more signal.
Focal adhesion kinase 1 (Homo sapiens), sequence (Q05397 whole entry, looked up): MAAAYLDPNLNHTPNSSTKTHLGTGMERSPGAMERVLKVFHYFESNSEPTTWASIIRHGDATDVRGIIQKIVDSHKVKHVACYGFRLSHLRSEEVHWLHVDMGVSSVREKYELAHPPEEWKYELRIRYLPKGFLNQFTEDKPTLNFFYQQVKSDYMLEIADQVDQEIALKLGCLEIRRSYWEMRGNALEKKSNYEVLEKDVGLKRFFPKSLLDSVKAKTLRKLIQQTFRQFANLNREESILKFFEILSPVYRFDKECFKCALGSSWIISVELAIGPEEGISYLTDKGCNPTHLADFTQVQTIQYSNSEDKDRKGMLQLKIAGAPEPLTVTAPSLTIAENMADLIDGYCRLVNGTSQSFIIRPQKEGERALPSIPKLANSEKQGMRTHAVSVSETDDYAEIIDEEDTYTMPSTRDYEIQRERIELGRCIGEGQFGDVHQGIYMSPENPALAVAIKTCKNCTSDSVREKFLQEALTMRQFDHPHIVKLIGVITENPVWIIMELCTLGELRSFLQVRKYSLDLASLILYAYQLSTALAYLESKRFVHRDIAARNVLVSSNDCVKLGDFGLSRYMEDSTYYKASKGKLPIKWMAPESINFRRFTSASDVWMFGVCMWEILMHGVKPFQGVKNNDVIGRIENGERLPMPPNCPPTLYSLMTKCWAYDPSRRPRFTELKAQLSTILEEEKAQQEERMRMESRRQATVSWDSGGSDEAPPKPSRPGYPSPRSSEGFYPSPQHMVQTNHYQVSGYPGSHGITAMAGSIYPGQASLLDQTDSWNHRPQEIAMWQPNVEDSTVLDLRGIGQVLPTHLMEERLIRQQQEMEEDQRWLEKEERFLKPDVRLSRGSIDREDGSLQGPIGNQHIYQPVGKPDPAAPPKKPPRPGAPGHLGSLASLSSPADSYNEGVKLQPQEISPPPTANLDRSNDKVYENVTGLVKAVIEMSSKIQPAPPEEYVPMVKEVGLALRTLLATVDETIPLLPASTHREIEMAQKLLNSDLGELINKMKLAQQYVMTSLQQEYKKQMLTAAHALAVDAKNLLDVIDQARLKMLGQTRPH
Test [14] relates to Fibrinogen (Alexa647-labelled). Description: fibrinogen binders on compound microarrays, profiling panel, artefact control for SMM control-protein annotation, biochemical, small-molecule microarray, 635/667 nm fluorescence (AID 1131).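 Further: z-score merges 667 nm fluorescence with per-spot signal-to-noise over triplicate slides.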 The conditions noted are these: fibrinogen-A647 binding fluorescence, higher = more signal.
Test [15] has as its target Follistatin (Homo sapiens) (UniProt P19883). Description: follistatin binders on small-molecule microarrays, primary screen, biochemical, small-molecule microarray, 635/667 nm fluorescence (AID 1132). The following applies: FST binding, 635 nm fluorescence, higher = more signal.
Test [16] deals with Fibroblast growth factor 2 (Homo sapiens) (UniProt P09038). Description: FGF2 binders on small-molecule microarrays, primary screen, biochemical, small-molecule microarray, 635/667 nm fluorescence (AID 1133). The following applies: small-molecule microarray binding, FGF2, fluorescence 635/667; higher = more signal.
Fibroblast growth factor 2 (Homo sapiens), sequence (P09038 whole entry, looked up): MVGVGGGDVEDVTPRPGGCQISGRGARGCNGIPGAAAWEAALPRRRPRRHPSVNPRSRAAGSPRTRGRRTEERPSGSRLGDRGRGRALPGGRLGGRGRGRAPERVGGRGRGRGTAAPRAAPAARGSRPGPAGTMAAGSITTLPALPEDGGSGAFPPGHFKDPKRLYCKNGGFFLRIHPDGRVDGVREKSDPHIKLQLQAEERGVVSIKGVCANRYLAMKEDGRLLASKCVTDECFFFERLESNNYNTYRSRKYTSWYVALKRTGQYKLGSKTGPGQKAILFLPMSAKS
A short description of test [17]: mitochondrial membrane potential change in A549 cells, profiling panel, cell-based, JC-1 fluorescence, basal, 24 h, 100 nL (AID 1138).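 Further: A549 lung adenocarcinoma cells under basal conditions with no added stimulus; test concentration not given here.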 The conditions noted are these: higher = more signal.
Test [18] has as its system Lefty1. Description: Lefty1 binders on small-molecule microarrays, primary screen, biochemical, small-molecule microarray, 635/667 nm fluorescence (AID 1139). The following applies: small-molecule microarray binding, fluorescence 635/667; higher = more signal.
The test system of test [19] is wheat germ agglutinin (Triticum aestivum), Alexa647-labelled. Description: wheat germ agglutinin binders on compound microarrays, profiling panel, artefact control for SMM control-protein annotation, biochemical, small-molecule microarray, 635/667 nm fluorescence (AID 1140).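 Further: score merges 667 nm feature emission with signal to noise over triplicate slides.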 The following applies: WGA-A647 binding, 635 nm fluorescence, higher = more signal.
Test [20] deals with Luciferin 4-monooxygenase (Photinus pyralis) (UniProt P08659). The test is described as follows: firefly luciferase enzyme inhibitors, primary screen, biochemical, luminescence, purified enzyme, 2006 set (AID 1141).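 Further: cell-free assay with purified firefly luciferase at 100 ng per well in PBS; test concentration not given here.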 The following applies: SteadyGlo luminescence, 30 min, higher = more signal, called active from +8 up or from −8 down.
Luciferin 4-monooxygenase (Photinus pyralis), sequence (P08659 whole entry, looked up): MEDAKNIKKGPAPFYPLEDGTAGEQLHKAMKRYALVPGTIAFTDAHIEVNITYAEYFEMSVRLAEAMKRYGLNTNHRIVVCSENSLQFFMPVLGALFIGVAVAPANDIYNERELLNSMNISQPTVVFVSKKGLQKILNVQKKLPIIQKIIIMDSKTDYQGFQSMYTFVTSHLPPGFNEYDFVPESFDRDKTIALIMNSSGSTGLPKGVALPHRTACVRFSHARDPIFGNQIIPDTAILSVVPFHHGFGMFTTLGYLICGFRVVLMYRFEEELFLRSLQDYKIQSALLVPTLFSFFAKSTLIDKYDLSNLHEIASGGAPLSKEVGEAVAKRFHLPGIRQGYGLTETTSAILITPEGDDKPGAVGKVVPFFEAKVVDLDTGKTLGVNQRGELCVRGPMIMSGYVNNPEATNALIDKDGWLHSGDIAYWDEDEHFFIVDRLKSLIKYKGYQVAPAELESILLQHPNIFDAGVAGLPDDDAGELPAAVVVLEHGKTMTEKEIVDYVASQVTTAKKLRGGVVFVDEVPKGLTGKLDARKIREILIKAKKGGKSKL

The source made the active and inactive calls.

Albumin (Bos taurus), sequence (P02769 whole entry, looked up): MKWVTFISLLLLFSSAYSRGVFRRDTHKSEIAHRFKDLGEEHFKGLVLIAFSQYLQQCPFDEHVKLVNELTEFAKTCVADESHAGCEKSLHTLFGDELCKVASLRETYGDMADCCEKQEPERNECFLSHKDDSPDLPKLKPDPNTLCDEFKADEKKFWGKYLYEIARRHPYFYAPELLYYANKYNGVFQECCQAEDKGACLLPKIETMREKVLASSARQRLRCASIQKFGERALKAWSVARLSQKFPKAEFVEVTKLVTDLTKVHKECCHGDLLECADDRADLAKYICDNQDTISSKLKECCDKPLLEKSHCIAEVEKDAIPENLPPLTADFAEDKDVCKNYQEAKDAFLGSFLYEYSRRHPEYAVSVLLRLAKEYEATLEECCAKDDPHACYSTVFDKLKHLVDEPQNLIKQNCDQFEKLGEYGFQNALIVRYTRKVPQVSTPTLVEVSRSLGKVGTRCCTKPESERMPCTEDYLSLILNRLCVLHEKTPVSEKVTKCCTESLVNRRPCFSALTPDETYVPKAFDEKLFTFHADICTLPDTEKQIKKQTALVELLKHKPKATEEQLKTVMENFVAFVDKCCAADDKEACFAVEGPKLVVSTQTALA
Follistatin (Homo sapiens), sequence (P19883 whole entry, looked up): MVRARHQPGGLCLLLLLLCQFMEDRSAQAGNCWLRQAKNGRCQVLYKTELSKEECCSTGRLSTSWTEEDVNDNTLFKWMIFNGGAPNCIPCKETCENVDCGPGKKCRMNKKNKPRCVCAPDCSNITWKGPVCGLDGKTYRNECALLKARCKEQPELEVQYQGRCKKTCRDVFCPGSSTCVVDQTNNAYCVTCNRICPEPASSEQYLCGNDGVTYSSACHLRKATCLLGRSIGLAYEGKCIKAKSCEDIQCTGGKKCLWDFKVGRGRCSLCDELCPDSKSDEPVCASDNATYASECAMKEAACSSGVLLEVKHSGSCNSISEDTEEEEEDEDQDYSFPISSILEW

On to `O=C1NC(=O)C2C1C=CC(C(O)c1ccco1)N2Nc1ccc(Cl)cc1Cl` (stereo not given), for which the composite z-score in [1] was 0.78; in [3] it was -0.0967; in [4], -0.153; in test [5], 0.794; in test [6] it was 1.28; in test [7], 0.317. The composite z-score is -0.0532 in test [8]; 0.167 in test [9]; 0.321 in [10]; 0.478 in test [11]; 0.944 in [12]; -0.367 in [13]. Further, the composite z-score in test [14] is -0.468; in test [15], 1.13; in test [16], -0.311; in test [18], 0.121; in [19], 0.673. In [2], the composite Z-score is 0.731 (inactive). In addition, the z-score in test [17] was -0.553; in test [20], -0.512 (inactive).
For the compound `COc1ccc([Si](C)(C)[C@@H]2[C@@H](CCO)O[C@]3(C(=O)N(Cc4ccccc4)c4ccc(N5CCOC5=O)cc43)[C@H]2C)cc1`, the composite z-score in test [1] was 0.279; in [3] it was -0.0647; in test [4], -0.102; in test [5] it was 0.324; in [6] it was 0.747; in test [7] it was 0.294. In addition, the composite z-score in [8] was 1.32; in test [9] it was 0.127; in test [10] it was 0.816; in test [11], 0.515; in [12], 1.11; in test [13], -0.0211. In addition, the composite z-score was 0.661 in test [14]; 0.36 in [15]; 0.19 in test [16]; 0.49 in test [18]; 0.896 in test [19]. Moreover, the composite Z-score in test [2] was 0.774 (inactive). In addition, the values for the z-score in test [17] and in [20] were -0.771 and 0.6 (inactive), respectively.
Turning to `C=CCNC(=O)[C@H]1[C@@H]2C(=O)O[C@@H](c3ccccc3)[C@@H](c3ccccc3)N2[C@@H](c2ccccc2OCCO)[C@]12C(=O)N(C(=O)OCCOC)c1ccc(C#CC3(O)CCCCCC3)cc12`, the composite z-score in [1] came to 0.604; in test [3], 0.0225; in test [4] it was 0.0018; in test [5], 0.309; in test [6], 1.79; in test [7] it was 1.05. For the same compound, the composite z-score in test [8] was 1.29; in test [9] it was 0.174; in [10], 0.815; in test [11], 0.977; in test [12], 1.18; in test [13], 0.325. Besides, the composite z-score in test [14] was 0.579; in [15] it was 0.785; in [16], 0.226; in [18], 0.876; in test [19] it was 0.763. In addition, the composite Z-score in test [2] is 0.359 (inactive). For the same compound, the figures for the z-score in [17] and in [20] were -0.634 and -1.64 (inactive), respectively.
Take `COCC(=C=CC[C@H](O)c1ccc(OCCO)cc1)CCO`: the composite z-score is -0.173 in test [1]; -0.0298 in [3]; 0.0312 in test [4]; 0.736 in test [5]; 0.368 in test [6]; 0.342 in test [7]. For the same compound, the composite z-score in test [8] was 0.763; in [9] it was 0.262; in [10], -0.155; in test [11], 0.434; in test [12] it was 0.633; in test [13], -0.225. The composite z-score in test [14] is -0.142; in [15], 1.41; in test [16], 1.06; in test [18], 1.56; in test [19] it was -0.335. For the same compound, the composite Z-score in [2] is -0.321 (inactive). The values for the z-score in test [17] and in test [20] were 0.63 and -1.36 (inactive), respectively.
With `CC(C)NC(=O)[C@@]1(c2ccc([N+](=O)[O-])cc2)CC(=O)N(C2CCCCC2)[C@@H]1c1ccc(CO)cc1`, the composite z-score in test [1] was 0.807; in test [3], 0.325; in [4], -0.245; in [5], 0.729; in test [6] it was 2.17; in test [7], 0.94. In addition, the composite z-score in test [8] was 1.26; in test [9], -0.0413; in [10], 1.02; in [11], 2.4; in test [12], 1.17; in [13], 0.959. In addition, the composite z-score in test [14] was 0.729; in test [15], 1.28; in test [16], 0.584; in test [18] it was 1.29; in [19], 0.965. The composite Z-score in test [2] is -0.107 (inactive). Further, the values for the z-score in test [17] and in test [20] were 0.438 and 1.46 (inactive), respectively.
